In ChEMBL document CHEMBL4513216, “Probing the Open Global Health Chemical Diversity Library for Multistage-Active Starting Points for Next-Generation Antimalarials” (ACS Infect Dis, 2020) one finds INHIBITION data, which are given here for 105 molecules.

About 8,600 (12%) of roughly 69,000 compounds showed an effect of 50% or more. This is one part of a sample in which strong results are shown more often than they occur.

In the assay the test system is Plasmodium berghei. Description: Screen against P. berghei liver stage (PbLuc), transformed with Luciferase, at 10uM. It is filed as functional, HepG2. To be noted: tested at 10 uM.
On to `CCCS(=O)(=O)N1Cc2nccn2CC(CN(C)C)C1` (stereo not given), for which the INHIBITION is given as -57.5%. As to `CCOCC1CN(C(=O)Cc2ccccn2)Cc2c1cnn2C` (stereo not given), the INHIBITION was found to be 26.4%.

As to `Cc1nnc2n1CCN(CCOc1ccc(C(C)(C)C)cc1)C2`, the INHIBITION came to 13.3%.

Take `Cc1cnn(C2CCCN(C(=O)CCCOc3ccccc3F)C2)c1` (stereo not given): the INHIBITION was -27.8%.

Regarding `CC(C)NC(=O)c1cc(-c2ccc(S(C)(=O)=O)cc2)nc2c1cnn2C`, the INHIBITION is reported as 24.2%. With `COc1ccc(C(C)NCc2ccc(OC)c(OC)c2OC)cc1F` (stereo not given) the figure was 67.1%; with `CCOc1ccc(S(=O)(=O)NCc2cccnc2N(C)C)cc1`, 67.5%; with `COCCN(Cc1ccco1)Cc1nc(-c2ccccc2)no1`, -10.1%. The result for `Fc1ccc(C(CNc2ccncn2)N2CCCCC2)cc1` (stereo not given) reads 5.03%; that for `CN1CCN(c2cc(CNC(=O)c3cccnc3O)ccn2)CC1`, 18.36%. The result for `CN(Cc1cnn(C)c1)C(=O)c1ccc(=O)n(C)n1` reads -19.7%; that for `Cc1ccc(OCC(=O)NS(=O)(=O)c2cccnc2)cc1C`, 1.48%. For `CC(C)c1cc(NC(=O)CN2CCCC2Cn2cccn2)on1` (stereo not given), the INHIBITION was 19.5%. The result for `CNc1ccnc(N2CC[C@@](O)(C3CCOCC3)[C@H](C)C2)n1` reads 59.3%; that for `COCCn1cnc2ccc(NC(=O)c3c(C)noc3C)cc2c1=O`, 35.7%. With `O=c1cc(CNCc2ccc3c(c2)OCO3)nc2ccccn12` the figure was 14.3%; with `O=C1CC2(CCN(C(=O)c3cccc(Cl)c3)CC2)CN1`, 55.7%. The result for `Cn1c(-c2ccc(F)cc2)cn2cc(C(=O)N3CC[C@@H](O)C3)nc2c1=O` reads 40.7%; that for `N#Cc1ccc(C(=O)N2CCn3c(Cn4cccn4)cnc3C2)cc1`, 7.11%; that for `COCCn1cc(NC(=O)NCC(c2cccc(F)c2)N(C)C)cn1` (stereo not given), 49.7%. `O=C(O)c1ccc2c(CN3CCOCC3)c[nH]c2c1`: the INHIBITION is 56.5%. Regarding `Cc1nc(CN2CCC23CCN(C(=O)c2ccco2)CC3)cs1`, the INHIBITION is 60.2%.

With `Cc1ccc(C2COCCN2C(=O)c2cccc(N(C)C)c2)o1` (stereo not given), the INHIBITION is 32.9%. `CSC(C)(C)CNC(=O)NC1CCC1`: the INHIBITION turned out to be 34.6%. With `O=S(=O)(N1CCOCC1)N1CCCCC1CCn1cccn1` (stereo not given) the figure was -84.5%. Regarding `Cc1cn2nc(N3CCN(Cc4cc(C)on4)CC3)sc2n1`, the INHIBITION is reported as 7.08%. On to `CN1CCN(C2CCN(CCOc3ccccc3F)CC2)C1=O`, for which the INHIBITION is recorded as -22.9%. Turning to `CCNc1cc2c(nn1)CCN(C(=O)c1nccnc1N)C2`, the INHIBITION is listed as 23.5%. With `Cc1cccc(CN2C[C@@H]3COC[C@]3(CNC(=O)c3ccccc3)C2)n1` the figure was 38.3%; with `Cc1ccc(C(=O)NCCCn2cccn2)c(=O)[nH]1`, -1.98%. `Cc1n[nH]cc1CNCc1ccnc(OCC(F)(F)F)c1`: the INHIBITION is reported as 28.5%. With `O=C(NCCc1ccc(Cl)s1)NCc1nnc2n1CCCC2` the figure was 21%; with `COc1ccccc1CCNC(=O)NCC(=O)Nc1cccnc1`, -21.8%; with `c1ccc(COC2C[C@@H]3CN(Cc4cncnc4)C[C@@H]3C2)cc1` (stereo not given in full), 28%.

On to `Cc1ccc(CN2CCN(c3ncnc4[nH]cnc34)CC2CCO)cc1` (stereo not given), for which the INHIBITION turned out to be 20%.

As to `Cc1c(F)cc(C(=O)O)cc1S(=O)(=O)Nc1ccc(C#N)cc1`, the INHIBITION is 14.55%. With `O=C(NC1CCN(c2nccs2)CC1)c1cccs1` the figure was 22.2%.

As for `Cc1ccc(C2CSCCN2C(=O)c2cccnc2)cc1` (stereo not given), the INHIBITION stood at -39.8%. With `COc1cccc(-n2cc(-c3ccnc(N[C@@H](CO)C(C)C)n3)cn2)c1` the figure was -95.7%; with `CN(C)c1ccccc1C(=O)N1CCCC(c2cccc(C(=O)O)c2)C1` (stereo not given), 33.4%. As to `COc1ccc(C(=O)N2CC(=O)N(CC3CC3)CC(O)C2)cc1` (stereo not given), the INHIBITION is listed as 42.7%.

Take `CC(Cn1cccn1)NCc1cnc(N2CCCC2)nc1` (stereo not given): the INHIBITION is listed as 53.2%.

With `COC(=O)c1ccc(N2CCN(C(=O)c3ccn(C)c(=O)c3)CC2)cc1`, the INHIBITION amounted to 54.5%. With `CNC(=O)c1cccc(CNC(C)c2cc(Cl)ccc2OC)c1` (stereo not given) the figure was 18.9%; with `CCOCCCNC(=O)c1nnn(Cc2ccccc2)c1OC`, 13.5%; with `CCc1cc2c(N3CCCC(c4ccn[nH]4)C3)ncnc2s1` (stereo not given), -1.76%. With `Cc1cnc(N2CCC3(CCCN3C(=O)c3ccco3)CC2)nc1` the figure was 60.5%; with `CC(C)(NC(=O)c1ccc(-c2ccccc2F)s1)C(N)=O`, -29%; with `CC(=O)Nc1ccccc1Sc1nc(Br)nn1C`, 5.58%. Turning to `CCc1noc(C)c1C(=O)N1CCCC(n2nc(C)nc2C)C1` (stereo not given), the INHIBITION was -19.85%. In the case of `CC1(C(=O)NC2CCCC2)CCCN(c2ncccn2)C1` (stereo not given), the INHIBITION is recorded as 0.301%.

With `CN1[C@H](CN2CCCC2)C[C@@H]2CN(C(=O)c3ccsc3)CC[C@@H]21`, the INHIBITION is 28.4%. Turning to `O=C1N(Cc2ccc(F)c(F)c2)CCCC12CCN(C1CCCC1)C2` (stereo not given), the INHIBITION is reported as 37.4%. As for `Cc1ccc(S(=O)(=O)c2ncccc2CN2CCOCC2)cc1`, the INHIBITION is on record as 37.8%. In the case of `CCc1ccc(C(=O)N2CCCC(CNS(C)(=O)=O)C2)o1` (stereo not given), the INHIBITION is recorded as -26.6%. `Cc1cccc(Oc2ccccc2CNC(=O)C2CCNC(=O)C2)c1` (stereo not given): the INHIBITION came to -33.7%. As for `CCc1cnc(CN2CCC(N(Cc3noc(CC)n3)C(C)=O)C2)o1` (stereo not given), the INHIBITION is listed as -15.5%. Regarding `CC(C)C(Sc1nncn1C1CC1)C(=O)NCc1cccnc1` (stereo not given), the INHIBITION is given as -38%. With `Cc1noc([C@H]2C[C@@H]3CCN(C(=O)N(C)C)C[C@H]3O2)n1`, the INHIBITION stood at 54.6%. For the molecule `Cc1ccc(CN2CCC3(CC2)COCCN3S(C)(=O)=O)o1`, the INHIBITION was 11.6%. The result for `Cc1ccc(O[C@@H]2C[C@H]3CN(c4ncc(F)cn4)CCN3C2)cc1` reads 79.2%.

As to `Cc1cc2[nH]cc(C(=O)N3CCCCC3c3ccc(F)cc3)c(=O)n2n1` (stereo not given), the INHIBITION stood at 17.8%.

With `Cn1ccnc1CNC(=O)c1cncc(C2CCNCC2)n1`, the INHIBITION was found to be 27.6%. For the molecule `CC(C)COC(=O)N1CCCN(C(C)c2nnc(CC(C)C)o2)CC1` (stereo not given), the INHIBITION is 4.22%. Regarding `COCc1n[nH]/c(=N\C(=O)c2c3c(nc4onc(C)c24)CCC3)s1`, the INHIBITION stood at 10.7%. With `COc1cc(Oc2cnc3ccccc3n2)ccc1CN1CCCC1` the figure was 84.9%; with `CNC(=O)CS(=O)(=O)Cc1coc(-c2cccc(F)c2)n1`, -11.3%.

For `CCC(=O)c1ccc(Br)cc1NN1c2cc(Br)ccc2C(=O)C1(C)OC` (stereo not given), the INHIBITION stood at 70.6%. The result for `N[C@@H]1c2ccccc2C2(CCN(c3ccc(C(F)(F)F)cn3)CC2)[C@H]1O` reads 78.3%; that for `COCCCN1Cc2cccc(NC(=O)c3cc(F)cc(F)c3)c2C1`, 45.7%; that for `CC(C)Oc1ccc(C(=O)N2CCC(Nc3cccnn3)CC2)cn1`, -73.2%.

For the molecule `O=C(NCCc1ccccc1)NCCN1CCC(c2cccs2)CC1`, the INHIBITION is given as 38%. With `O=C(c1cccnc1)N1CCC2(CCN(C(=O)N3CCCC3)CC2)C1` the figure was 61.1%. As to `Cc1ccc2nc(CN3CCN(C4CCCC4)C(=O)C3)cc(O)c2c1`, the INHIBITION was found to be -0.529%. The result for `Cc1cc(N(C)C)nc(N(C)Cc2csc(C)n2)n1` reads -3.35%; that for `CC(C)N1CCC(c2ccnc3c(C(=O)N4CCCC4)ncn23)CC1`, 60%; that for `Cc1noc2nc3c(c(C(=O)/N=c4\[nH]ncs4)c12)CCC3`, 32.8%. With `Cc1ccc(-c2nc(C3CCN(C(=O)c4cnn(C)c4)CC3)no2)cn1` the figure was 30.5%; with `Cc1ccc2nc(CN3CCC(O)(CN4CCCC4)CC3)cc(O)c2c1`, 69.3%. As to `NC(=O)CCn1cc(CNCCCc2csc(N)n2)c2ccccc21`, the INHIBITION was 29%.

For `O=S(=O)(N1CCCCCC1)N1CCCN(CC2CCCO2)CC1` (stereo not given), the INHIBITION stood at 9.57%. On to `Cc1nn(CCO)c(C)c1-c1cc(C(C)(C)C)nc(N)c1C#N`, for which the INHIBITION is -0.71%.

In the case of `Cc1nc(N2CCN(C)CC2)ncc1C(=O)N1C[C@@H](C)[C@@](C)(O)C1`, the INHIBITION is on record as 34.9%. With `Cc1ccc(CNC(=O)CN2CCOC(Cn3cncn3)C2)s1` (stereo not given), the INHIBITION amounted to 5.03%. The result for `CCOC1COC2(CCN(Cc3ccc(C)c(C)c3)CC2)C1` (stereo not given) reads 30.9%.

For `CCCn1cc(C(=O)N2CCCC2(C)c2nc(C)cc(C)n2)cn1` (stereo not given), the INHIBITION is on record as -3.02%. With `N[C@@H]1c2ccccc2C2(CCN(c3cccc(C(F)(F)F)n3)CC2)[C@H]1O` the figure was 88%; with `CCS(=O)(=O)NCc1cc(Br)c(OC)c(OC)c1`, 51.3%. As for `O=S(=O)(C1CC1)N1C[C@@H]2CN(Cc3ccoc3)CCO[C@@H]2C1`, the INHIBITION was -64.1%. The result for `CCOc1ccc(OCC)c(NCc2cc(C)on2)c1` reads 71.2%; that for `Cc1ccc(C2(O)CCN(Cc3nc(C)n4ccccc34)CC2)nc1`, 26.1%; that for `CC(C)C[C@@H](CO)n1cc(-c2cnc(-c3ccco3)nc2)nn1`, -6.83%. The result for `Cc1ccc(C(=O)N2CCC3(CC2)CC(c2ccccc2)C(=O)N3)cn1` (stereo not given) reads 30.5%; that for `CCOc1ccc(CN2CCC(c3nc(C)cc(C)n3)C2)cc1CO` (stereo not given), 44.05%. With `Cc1cc(C)n(CC2CN(CC(=O)NC3CCCC3)CCO2)n1` (stereo not given) the figure was 0.706%.

As for `CS(=O)(=O)Cc1cc(Cl)c2c(c1)OCCCO2`, the INHIBITION was found to be 50.1%. Regarding `COCCN1CCC(NCc2ccc(C#N)cc2)C1` (stereo not given), the INHIBITION stood at 57.4%. The result for `O=C1COc2ccc(Br)cc2CN1CC1CC1` reads 0.0996%; that for `CNC(=O)CN1CC[C@H]2CN(C(=O)c3ccccc3F)C[C@H]2C1`, 19.4%; that for `CC(C)CN1CCCC12CCN(c1nncs1)C2` (stereo not given), 37.8%.

`Cc1noc(C)c1CN1CCC(N(C)Cc2noc(C(C)C)n2)C1` (stereo not given): the INHIBITION came to 29.8%. For the molecule `CCOC(=O)N1CC2(CCNCC2)c2cc(Cl)ccc21`, the INHIBITION is 21.1%. Regarding `CCC(C)(NCC(=O)Nc1ccccc1)c1nc(C)cs1` (stereo not given), the INHIBITION amounted to 9.3%. The result for `COCCO[C@H]1CCN(Cc2cccs2)[C@H]1Cc1cccnc1` reads 32.7%. As to `Cc1cnc(C)c(N2CCN(CC3CCCO3)CC2)n1` (stereo not given), the INHIBITION is reported as 4.93%.
